CHO-K1 Ca antag: M1 antagonist counterscreen hit in parental CHO-K1 cells. ATP-induced calcium, Fluo-8 fluorescence. inhibition, % at 3 µM. hit rate 0.6% among 360,000. AID 602250;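 active = inhibition above a per-plate cutoff, the plate's mean sample inhibition plus 3 SD, cut at about 24% in these data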;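 also: 0% = DMSO plus EC80 ATP and 100% = DMSO alone without ATP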
M1 ag: human M1 muscarinic receptor agonists, primary screen, Fluo-8 calcium fluorescence, CHO-K1 cells, HTS; hit rate 0.33% among 360,000; activation, % at 3 µM; AID 588814, 2011; Muscarinic acetylcholine receptor M1 (Homo sapiens), P11229; CHO-K1 hM1, agonist mode; 0% DMSO, 100% acetylcholine EC100;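 active = activation above the run's mean compound activation plus 3 SD, cut at about 16% in these data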;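 also: peak over basal fluorescence ratio within a 140 s kinetic read after compound addition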
Target sequence (P11229 whole entry, looked up): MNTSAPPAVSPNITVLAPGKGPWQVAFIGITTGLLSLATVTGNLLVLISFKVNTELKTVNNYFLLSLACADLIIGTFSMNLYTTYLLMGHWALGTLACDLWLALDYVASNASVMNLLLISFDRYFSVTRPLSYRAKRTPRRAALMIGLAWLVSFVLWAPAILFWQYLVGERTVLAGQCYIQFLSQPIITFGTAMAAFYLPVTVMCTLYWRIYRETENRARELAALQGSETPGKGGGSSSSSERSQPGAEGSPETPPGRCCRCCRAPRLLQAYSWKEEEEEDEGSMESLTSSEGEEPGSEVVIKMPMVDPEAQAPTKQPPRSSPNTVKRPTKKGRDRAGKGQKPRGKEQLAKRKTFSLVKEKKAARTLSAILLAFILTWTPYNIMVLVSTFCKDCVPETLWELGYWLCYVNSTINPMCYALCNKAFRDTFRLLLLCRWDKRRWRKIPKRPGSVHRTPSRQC
M1 PAM: human M1 muscarinic receptor positive allosteric modulators, primary screen, CHO-K1 cells, Fluo-8 calcium fluorescence, 1536-well | Muscarinic acetylcholine receptor M1 (Homo sapiens), P11229 | CHO-K1 hM1, ACh EC20; 0% = ACh EC20, 100% = maximal ACh | activation, % at 3 µM | hit rate 0.088% among 360,000; in the data active = activation above about 19%, passing the limit was not always enough
M1 PAM parental: nonselective calcium activators in parental CHO-K1 cells, primary screen, counter-screen for M1 PAM project, cell-based, Fluo-8 calcium fluorescence, full deck, 1536-well; ATP EC20; 0% at ATP EC20, 100% at ATP max; activation, % at 3 µM; hit rate 0.02% among 360,000;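 active = activation above the run cutoff, the mean activation of all test compounds plus 3 SD, cut at about 40% in these data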;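 also: peak over basal fluorescence ratio in a 140 s read after ATP addition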
CHO-K1 Ca ag: counter-screen for M1 agonists: effect in parental CHO-K1 cells | Fluo-8 calcium fluorescence; scaled to maximal ATP response, vehicle zero | activation, % at 3 µM | hit rate 0.48% among 360,000 | AID 602248, 2012; in the data active = activation above about 15%;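 also: untransfected CHO-K1 host cells lacking M1 receptor as counterscreen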
M1 antag: human M1 muscarinic receptor antagonists, primary screen, CHO-K1 cells, Fluo-8 calcium fluorescence, 1536-well. CHO-K1 hM1, ACh EC80 antagonist. AID 588852, 2011. inhibition, % at 3 µM. Muscarinic acetylcholine receptor M1 (Homo sapiens), P11229. hit rate 1.3% among 360,000;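 active = percent inhibition above its own plate's cutoff, namely the mean of that plate's compound wells plus 3 SD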;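 also: peak over basal fluorescence ratio during 140 s after agonist addition; 0% = ACh EC80 plus DMSO and 100% = DMSO alone without agonist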
* marks the source's active call; other numbers are inactive results. Compounds with a hit are over-represented: about 2.4% of the library has one in this group of screens.

SMILES	CHO-K1 Ca antag	M1 ag	M1 PAM	M1 PAM parental	CHO-K1 Ca ag	M1 antag
CCOC(=O)c1c(C)[nH]c(C(=O)COC(=O)c2ccc(N3CCCC3=O)cc2)c1C	27*	-2	7	-7	0	-12
Cc1ccc2c(c1)c1c3n2CCN(C(=O)CCl)C3CCC1 (stereo unspecified)	-3	-6	7	23	1	-11
CCOC(=O)N(C)c1c(CC)nc2c(OCc3ccc(F)c(F)c3)cccn12	-1	-10	-7	-3	0	12
CC(C)Cn1c2c(c(O)c(C(=O)Nc3ccc(F)cc3)c1=O)CCCC2	25*	0	1	-5	0	8
COC(=O)C1(c2ccccc2)NC(c2cccs2)C2C(=O)N(c3ccccc3)C(=O)C21 (stereo unspecified)	-14	41*	14	31	12	-17
Nc1c(C(=O)Nc2nccs2)sc2nc(-c3cccs3)cc(C(F)(F)F)c12	38*	28*	-5	6	27*	37*
C[C@@H](NC(=O)Cn1cnc2c(OCc3ccccc3)ncnc21)c1cccc2ccccc12	-11	33*	20	10	2	-13
CCCn1c(=O)c(C(=O)NCc2ccccc2Cl)c(O)c2ccccc21	1	1	1	4	1	3
CC(=O)c1c(C)[nH]c(C(=O)OCC(=O)N(CC(C)C)C2CCS(=O)(=O)C2)c1C (stereo unspecified)	-9	-3	8	-15	0	-12
NC(=O)c1ccc[n+](CCC[n+]2cccc(C(N)=O)c2)c1	-16	-3	8	15	0	-7
Cc1ccc2nc(N)nnc2c1	-14	1	11	20	1	-17
Cc1cc(/C=C\c2ccc3cc(N(C)C)ccc3[n+]2C)c(C)n1-c1ccccc1	35*	26*	-28	-7	20*	90*
CC(C)CN(C(=O)c1ccc(=O)n(C)n1)c1nc2ccccc2s1	24*	0	9	-7	0	5
CC(=O)c1ccc(NC(=O)CNC2CCCCC2)cc1	1	-8	7	2	20*	-11
COc1ccccc1OCC(=O)OCC(=O)Nc1sccc1C(N)=O	-1	0	-13	9	12	7
COc1ccc(CNS(=O)(=O)c2ccc3c(c2)N(C(C)=O)CC(C)S3)cc1 (stereo unspecified)	8	4	1	-15	17*	0
O=C(Cc1cccc2ccccc12)N/N=C/c1ccncc1	1	-4	6	6	26*	-9
CC(=O)OC[C@@H]1CN(Cc2ccccc2)C[C@H](n2cnc3c(NCC(C)C)ncnc32)O1	-3	3	0	1	2	4
COC(=O)CCCCC(=O)OC	-13	5	18	11	0	-16
COc1ccc(C2OCC(C)([N+](=O)[O-])CO2)cc1 (stereo unspecified)	-2	-4	8	-3	0	-13
CC1CCN(CC(=O)Nc2ccc3c(c2)OCO3)CC1	3	-8	7	5	17*	-8
CC(C)c1cccc(C(C)C)c1NC(=O)CN1CCCC1	-10	-10	4	-1	1	-4
CCOc1ccccc1N(CC(=O)Nc1ccccc1Br)S(=O)(=O)c1ccccc1	0	-4	-8	0	1	0
COc1ccc(NC(=O)CCN2CCN(S(=O)(=O)c3ccc(Cl)cc3)CC2)cc1	-35	1	8	33	4	-9
CN(C)[C@@H]1CCC[C@@H]1OC(=O)C(c1ccccc1)c1ccccc1	-8	-8	-25	20	2	31*
SMILES	CHO-K1 Ca antag	M1 ag	M1 PAM	M1 PAM parental	CHO-K1 Ca ag	M1 antag
CC(NC(=O)Nc1ccc([N+](=O)[O-])cc1)C(c1ccccc1)N1CCOCC1 (stereo unspecified)	-2	26*	-1	4	49*	2
C[C@@H]1CN([C@@H](C)CO)C(=O)CCCn2nncc2CO[C@H]1CN(C)C(=O)Nc1ccccc1F	-9	-3	10	18	1	-14
CCc1nc2c(OCC3COc4ccccc4O3)cccn2c1N(C)C(=O)c1cccs1 (stereo unspecified)	31*	-9	1	-12	0	-15
COCC1CCCN(Cc2nc(Cc3ccccc3)no2)C1 (stereo unspecified)	-3	-1	11	0	0	12
COCC(COS(N)(=O)=O)C(C)C (stereo unspecified)	-1	-3	-2	-16	0	1
COc1ccc(CCNC(=O)c2cc3cc(F)ccc3nc2C)cc1OC	-4	15	-3	12	16*	0
COc1ccccc1CN(C)C(=O)c1cc(-c2cc(OC)c(OC)c(OC)c2)nc2ccccc12	-2	-6	-3	1	5	19
O=C(CC(c1ccc(F)cc1)c1ccco1)N1CCOCC1 (stereo unspecified)	-11	-3	28*	-2	1	13
COc1ccc2c(c1)CN(C)S(=O)(=O)c1ccccc1-2	4	-3	10	7	0	-10
COc1cccc(-c2cnc3c(NC=O)cc(-c4ccc(N(C)C)cc4)cn23)c1	25*	3	-1	4	14	15
CCO[C@H]1OC(C(=O)NCc2ccccc2)=C[C@@H](c2ccc3c(c2)OCO3)[C@@H]1CCCO	-15	18*	-5	16	10	7
COc1cc(Cl)cc2c1Sc1ccccc1/C2=C/CCN(C)C	-9	-4	-24	19	1	68*
CN(C)c1ccc(/C=C2\Oc3ccc(C#Cc4cccc(N)c4)cc3C2=O)cc1	2	29*	-18	-13	10	35*
Cc1ccc(OC(F)F)c(NC(=O)Nc2cccc(C(F)(F)F)c2)c1	6	-5	-22	-3	7	28*
CC1(c2ccc(Cl)cc2)NC(=O)N(CC(=O)N2CCc3ccccc32)C1=O (stereo unspecified)	-6	39*	2	8	19*	9
Cc1cc(C(=S)N2CCOCC2)c(C)n1-c1ccc(Cl)cc1	-3	-8	-25	19	2	29*
COC(=O)c1sccc1S(=O)(=O)Nc1ccc(Cl)cc1	-14	-2	-7	2	6	10
CCC(=O)N1CCc2cc(S(=O)(=O)CCC(=O)Nc3cccc(F)c3)ccc21	-5	-3	3	10	0	-25

Screening results as filed in PubChem.
